Data: article PMC4336329 (PLoS ONE, 2015)
Among all 310,000 compounds or so, about 14,000 (4.5%) showed an effect of 50% or more. Effects have a minus sign here. Only a selection was taken, and strong results are over-represented in it overall.
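Note: peak tail current of the secondary pulse compared with the same well before compound.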

What follows are molecules tested against human ether-à-go-go-related gene (hERG) potassium channel (human, UniProt Q12809) (assay: primary screen, population patch clamp on CHO cells stably expressing hERG; higher = less effect of the substance).
Sequence of human ether-à-go-go-related gene (hERG) potassium channel (Q12809 whole entry, looked up): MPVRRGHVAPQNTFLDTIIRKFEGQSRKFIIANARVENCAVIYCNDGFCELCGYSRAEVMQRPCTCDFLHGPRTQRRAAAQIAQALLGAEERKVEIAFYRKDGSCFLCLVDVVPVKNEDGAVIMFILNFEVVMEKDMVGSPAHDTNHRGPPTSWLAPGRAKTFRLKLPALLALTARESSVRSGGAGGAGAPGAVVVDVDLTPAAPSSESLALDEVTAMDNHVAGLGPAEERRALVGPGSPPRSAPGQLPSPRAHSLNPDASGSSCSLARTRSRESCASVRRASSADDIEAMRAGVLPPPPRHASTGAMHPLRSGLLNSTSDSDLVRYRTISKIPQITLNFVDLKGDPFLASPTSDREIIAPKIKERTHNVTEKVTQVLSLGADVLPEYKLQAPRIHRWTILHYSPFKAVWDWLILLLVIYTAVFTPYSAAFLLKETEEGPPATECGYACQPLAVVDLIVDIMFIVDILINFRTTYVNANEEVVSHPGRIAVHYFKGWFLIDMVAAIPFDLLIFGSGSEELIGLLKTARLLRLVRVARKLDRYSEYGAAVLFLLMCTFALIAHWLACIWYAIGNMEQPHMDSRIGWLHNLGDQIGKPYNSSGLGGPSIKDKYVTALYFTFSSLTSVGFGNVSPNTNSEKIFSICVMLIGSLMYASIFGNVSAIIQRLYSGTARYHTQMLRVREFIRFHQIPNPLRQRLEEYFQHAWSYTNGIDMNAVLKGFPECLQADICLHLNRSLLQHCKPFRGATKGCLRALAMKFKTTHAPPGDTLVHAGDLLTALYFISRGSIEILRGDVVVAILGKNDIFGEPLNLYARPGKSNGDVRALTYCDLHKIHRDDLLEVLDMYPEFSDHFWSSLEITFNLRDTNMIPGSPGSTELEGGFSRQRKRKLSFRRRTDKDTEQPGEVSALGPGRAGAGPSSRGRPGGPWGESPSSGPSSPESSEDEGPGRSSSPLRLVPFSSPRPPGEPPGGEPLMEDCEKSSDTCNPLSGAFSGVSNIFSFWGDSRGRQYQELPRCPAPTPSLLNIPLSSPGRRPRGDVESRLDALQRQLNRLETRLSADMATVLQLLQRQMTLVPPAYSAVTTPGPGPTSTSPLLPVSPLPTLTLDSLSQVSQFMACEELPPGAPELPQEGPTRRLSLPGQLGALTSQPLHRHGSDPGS
In the case of `CCn1cc(CN2CCC(C(=O)Nc3ccc(Oc4cccnc4)cc3)CC2)c(C)n1`, the “hERG current change (%, negative = inhibition) at 10uM” value is reported as -18.4%. For `CCCN(CCC)CC(O)Cn1cc(/C=C/C(=O)c2cccs2)c2ccccc21` (stereo not drawn), the “hERG current change (%, negative = inhibition) at 10uM” value was -30.7%. For `CCOC(=O)c1cccc(NC(=O)COc2ccc([N+](=O)[O-])cc2)c1`, the “hERG current change (%, negative = inhibition) at 10uM” value was -68%. For `CCC(C)NC(=O)CSc1nnc(-c2ccncc2)n1-c1ccc(OC)cc1` (stereo not drawn), the “hERG current change (%, negative = inhibition) at 10uM” value was -0.947%. With `Cc1c(C)n(C)c2ccc([N+](=O)[O-])cc12` the “hERG current change (%, negative = inhibition) at 10uM” value was -4.04%. `CCCC(c1nnnn1Cc1ccco1)N1CCN(C2CCCC2)CC1` (stereo not drawn) was tested, and the “hERG current change (%, negative = inhibition) at 10uM” value was -31%. With `COc1ccc(OC)c(CNn2c(-c3cccc(C)c3)nc3ccccc3c2=O)c1` the “hERG current change (%, negative = inhibition) at 10uM” value was 6.92%. With `CCOc1cc(CNc2ccc3[nH]c(=O)[nH]c3c2)ccc1OCC(=O)NC(C)(C)C` the “hERG current change (%, negative = inhibition) at 10uM” value was 12.4%. For `O=C(CSc1nc2ccccc2c(=O)n1CCCN1CCOCC1)Nc1cccc(S(=O)(=O)N2CCCCCC2)c1`, the “hERG current change (%, negative = inhibition) at 10uM” value was -72.2%. In the case of `CCOC(=O)c1c(-c2ccccc2)csc1NC(=O)c1cc(S(=O)(=O)N2CCOCC2)ccc1C`, the “hERG current change (%, negative = inhibition) at 10uM” value is reported as 2.23%. For `CN(CC(=O)NCc1ccc2c(c1)OCO2)S(=O)(=O)c1ccc(F)cc1`, the “hERG current change (%, negative = inhibition) at 10uM” value was -8.53%. In the case of `CCOC(=O)Cn1c(=O)oc2cc(S(=O)(=O)Nc3cc(OCC)ccc3OCC)ccc21`, the “hERG current change (%, negative = inhibition) at 10uM” value is reported as -42.3%. With `O=C(CN1C(=O)NC2(CCCc3ccccc32)C1=O)NCc1cccs1` (stereo not drawn) the “hERG current change (%, negative = inhibition) at 10uM” value was 6.2%. For `CCOC(=O)c1cn2nc(Oc3ccc(OC)cc3)ccc2n1`, the “hERG current change (%, negative = inhibition) at 10uM” value was 4.29%. `OC(COC(c1ccccc1)c1ccccc1)CN1CCc2ccccc2C1` (stereo not drawn) was tested, and the “hERG current change (%, negative = inhibition) at 10uM” value was -76.9%. `O=C(Cc1ccc(F)cc1)NCCS(=O)(=O)N1CCN(c2ccccc2)CC1` was tested, and the “hERG current change (%, negative = inhibition) at 10uM” value was 5.42%. For `Cc1cccc(CC(=O)NCCS(=O)(=O)N2CCN(c3cccc(Cl)c3)CC2)c1`, the “hERG current change (%, negative = inhibition) at 10uM” value was -20.2%. For `O=C(NCc1ccccc1)C1CCCN(c2cnccn2)C1` (stereo not drawn), the “hERG current change (%, negative = inhibition) at 10uM” value was -28.9%. `CCN(c1ccccc1)S(=O)(=O)c1cc(NC(=O)Nc2ccccc2C#N)ccc1Cl` was tested, and the “hERG current change (%, negative = inhibition) at 10uM” value was -34.2%. With `CCOC(=O)C1=C(C)Nc2ncnn2C1/C=C/c1ccccc1` (stereo not drawn) the “hERG current change (%, negative = inhibition) at 10uM” value was -2.68%. In the case of `CCSc1nnc(NC(=O)C2Cc3ccccc3CN2C(=O)c2ccco2)s1` (stereo not drawn), the “hERG current change (%, negative = inhibition) at 10uM” value is reported as -10.3%. For `CCOC(=O)N1CCN(C(=O)c2cn(C)c3ccc(S(=O)(=O)N(C)C4CCCCC4)cc3c2=O)CC1`, the “hERG current change (%, negative = inhibition) at 10uM” value was -29.4%. `CN(CCCC(=O)NCc1ccccc1)S(=O)(=O)c1ccc([N+](=O)[O-])cc1` was tested, and the “hERG current change (%, negative = inhibition) at 10uM” value was -65.6%. In the case of `CC1CCN(c2ccccc2NC(=O)c2ccc(C#N)cc2F)CC1`, the “hERG current change (%, negative = inhibition) at 10uM” value is reported as 5.07%. `NS(=O)(=O)c1ccc(CCNC(=O)c2ccc(OCC3CCCO3)cc2)cc1` (stereo not drawn) was tested, and the “hERG current change (%, negative = inhibition) at 10uM” value was 19.9%. With `CC(C)c1ccc(NNC(=O)C2CCC2)cc1` the “hERG current change (%, negative = inhibition) at 10uM” value was 3.84%. `CCS(=O)(=O)N1CCN(S(=O)(=O)c2ccc3c(c2)OCCO3)CC1` was tested, and the “hERG current change (%, negative = inhibition) at 10uM” value was 17.5%. With `CN(C)CCNC(=O)C(=O)Nc1ccc2c(c1)N(S(=O)(=O)c1cccs1)CCC2` the “hERG current change (%, negative = inhibition) at 10uM” value was -2.98%. In the case of `Cc1ccccc1OCC(=O)N1CCC2(CC1)CC(=O)c1ccccc1O2`, the “hERG current change (%, negative = inhibition) at 10uM” value is reported as -57.5%. `CCCCc1cc(=O)oc2cc(C)cc(OCC(=O)Nc3cccnc3)c12` was tested, and the “hERG current change (%, negative = inhibition) at 10uM” value was 26.7%. In the case of `CCCCc1cc(C)c(S(=O)(=O)c2ccccc2C)c(=O)[nH]1`, the “hERG current change (%, negative = inhibition) at 10uM” value is reported as 3.69%. In the case of `O=C(C1CCN(S(=O)(=O)c2ccccc2)CC1)N1CCC1`, the “hERG current change (%, negative = inhibition) at 10uM” value is reported as 12.3%. In the case of `CCCn1nnnc1NC(=O)c1ccc(C)cc1Cl`, the “hERG current change (%, negative = inhibition) at 10uM” value is reported as 5.02%. With `Cc1cc(C)n2nc(C(=O)N3CCN(c4ccc([N+](=O)[O-])cc4)CC3)nc2n1` the “hERG current change (%, negative = inhibition) at 10uM” value was -71.4%. With `COC(=O)c1ccc(NC(=O)CS(=O)(=O)Cc2ccccc2)cc1` the “hERG current change (%, negative = inhibition) at 10uM” value was 1.28%. For `CCOC(=O)C1CCCN(CC(O)COc2cccc(C)c2)C1.Cl` (stereo not drawn), the “hERG current change (%, negative = inhibition) at 10uM” value was -23.7%. `Cc1ccc(NC(=O)CSc2nc3ccccc3c(=O)n2CCCN2CCCCC2)cc1C` was tested, and the “hERG current change (%, negative = inhibition) at 10uM” value was -71.9%. With `CCOC(=O)C1(Cc2ccccc2)CCN(Cc2cn(CC(=O)OC)c3ccccc23)CC1` the “hERG current change (%, negative = inhibition) at 10uM” value was -78.1%. With `O=C(CN1CCCC1)Nc1ccc(NC(=O)Nc2ccccc2)cc1` the “hERG current change (%, negative = inhibition) at 10uM” value was 6.42%. With `COc1ccc(OCC(=O)N/N=C2\CCc3ccccc32)cc1` the “hERG current change (%, negative = inhibition) at 10uM” value was -23.9%. `CCCCN(CCCC)C(=O)CN(C)S(=O)(=O)c1ccc2c(c1)n(C)c(=O)c(=O)n2C` was tested, and the “hERG current change (%, negative = inhibition) at 10uM” value was -37%. With `COc1cccc(NC(=O)CN2CCN(c3ccc(F)cc3)CC2)c1` the “hERG current change (%, negative = inhibition) at 10uM” value was -17%. For `Cc1cccn2c(=O)nc(SCC(=O)N3CCCC3)nc12`, the “hERG current change (%, negative = inhibition) at 10uM” value was -22.6%. For `CCCCNC(=O)NC1CCCC1`, the “hERG current change (%, negative = inhibition) at 10uM” value was 4.48%. For `CC1CCN(CC(O)COC2CC(C)CCC2C(C)C)CC1.Cl` (stereo not drawn), the “hERG current change (%, negative = inhibition) at 10uM” value was -70.4%.
